# Assay results reported in PubChem BioAssay AID2314 (National Center for Advancing Translational Sciences (NCATS), 2010).
# “And” between values parts separate entries of the source, which are not always exact repeats. Equal entries are not always repeated. Hit rate of the full screen: of about 300,000 compounds, about 37,000 (12%) were called active. Many of the other results were omitted from the sample, so actives are more common in it than they were. Unmarked numbers belong to inactive results. Rule as the data show it: active = max response mostly above about 13% (no sharp cut-off); inactive = mostly below about 14%.
# Experiment: Cycloheximide Counterscreen for Small Molecule Inhibitors of Shiga Toxin; also: read at 38.3 µM for the half of the compounds with a filed dose; 0% is about no effect
# Settings: cell reporter, cycloheximide protein synthesis inhibition counterscreen; hits give high values
row,SMILES,max response
1,Cc1ccc(CNC(=O)C2(C(F)(F)F)C/C(=C\Cc3ccccc3)CCCO2)o1 (stereo unspecified),-3.33% and -3.22%
2,Cn1nccc1C(=O)NC1CCCc2c1cnn2-c1ccccc1F (stereo unspecified),-0.344%
3,O=C(NCCc1cccc(F)c1)C1CCCN(c2nc3ccccc3s2)C1 (stereo unspecified),-3.33%
4,COc1cc(NS(=O)(=O)c2ccc(NC(=O)c3ccc([N+](=O)[O-])cc3)cc2)ncn1,-2.23%
5,COCCn1c(SCC(=O)Nc2cc(OC)ccc2OC)nc2c(c1=O)SC(C)C2 (stereo unspecified),-1.66%
6,Cc1cccc(-[n+]2c(-c3cccc(Br)c3)[nH]c3nc4ccccc4nc32)c1,0.81%
7,Cc1ccc(/C=C(\C#N)C(=O)Nc2cccc3ncccc23)o1,-2.46%
8,COc1cc(C(=O)Nn2c(CC(C)C)nc3ccccc3c2=O)cc(OC)c1OC,-3.7%
9,Cc1ccc(NC(=O)C(C)c2cccc(C(=O)c3ccccc3)c2)cc1 (stereo unspecified),26.6% (active)
10,Clc1ccc(-c2nc3ccccn3c2CN2CCSCC2)cc1,12.2%
11,CN(CCOc1ccccc1)Cc1nc2cc(Cl)ccc2c(=O)[nH]1,2.21%
12,O=C(Nc1ccccc1C(F)(F)F)c1cc(-c2ccc(O)cc2)on1,37.9% (active)
13,CCc1ccc2ncc(C(=O)c3ccccc3)c(N3CCOCC3)c2c1,2.65%
14,CCOc1ccc(OCC)c(-c2c(=O)n(OCc3ccc(Cl)cc3)c3ccccc3[n+]2[O-])c1,-2.89%
15,Cc1ccc2nc(-c3ccc(Br)cc3)cn2c1,17.6% (active)
16,O=C(CSc1nc(Nc2ccccc2)nc(N2CCOCC2)n1)Nc1cc(Cl)ccc1O,7.58%
17,CCN(/N=C/c1ccc(N(C)C)cc1)c1nc2ccccc2[nH]1,5.84%
18,O=S(O)S(=O)(=O)O,-2.81%
19,COc1ccc(N=C(C)c2sc3ccccc3c2O)cc1,43.2% (active)
20,CCN(CC)/[N+]([O-])=N/Oc1cc(O/[N+]([O-])=N/N2CCCC2CO)c([N+](=O)[O-])cc1[N+](=O)[O-] (stereo unspecified),-2.07%
21,C/C(CC(=O)Nc1cccc(F)c1)=N\NC(=O)C(=O)NC1CCCCC1,12.1% (active)
22,CC(C)(C)NS(=O)(=O)c1ccc(NC(=O)C2CCCO2)cc1 (stereo unspecified),-3.65%
23,COc1ccc(C(=O)NCc2cn3ccccc3n2)cc1,-1.44%
24,COc1ccccc1-n1ccnc1SCC(=O)NC(C)(C)C,-1.32%
25,Cc1nn(CC(=O)Nc2ccc(F)cc2)c(=O)c2ccccc12,6.83%
26,COCCn1cnc2c1c(=O)n(CC(=O)NN)c(=O)n2Cc1ccccc1,-14.6%
